{"source": "PubChem BioAssay (NCI)", "note": "Compounds without any hit were thinned out: in the full panel of roughly 83,000, 20% have a hit.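 Negative percent growth values reflect cell death: -40 means 40% of the cells present at the start died, and -100 means all died.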 Values without a mark were called inactive. The source made the active and inactive calls. The calls were made as follows: active = growth percent below 10; inactive = the rest.", "data": [{"system": "BT-549 breast", "assay": "NCI-60 one-dose screen, 48 h (100 = growth as untreated, 0 = no growth, -100 = all killed)", "settings": "10 µM unless noted", "values": [{"molecule": "Cc1ccc2nc(CN(CCN(Cc3nc4ccc(C)cc4[nH]3)Cc3nc4ccc(C)cc4[nH]3)Cc3nc4ccc(C)cc4[nH]3)[nH]c2c1", "growth": "-98.2% (active)"}, {"molecule": "CO[C@@]12[C@@H]3NC3CN1C1=C(C(=O)C(N)=C(C)C1=O)[C@@H]2COC(N)=O", "note": "(some centres not stated)", "growth": "28.6%"}, {"molecule": "COCCn1c(Nc2ccc(C(=O)NO)cc2)nc2ccccc21", "growth": "86.6%"}, {"molecule": "CCCCCNCCCCCNc1cc(OC)cc2cccnc12", "growth": "69.2%"}, {"molecule": "CC(=O)OC1Oc2cc(C)c(C)cc2-c2oc(=O)c(-c3ccc(F)cc3)cc21", "note": "(configuration not stated)", "growth": "89.3%"}, {"molecule": "CCCCCCCCCCCCCCCC1=NCC[N+]1(CCO)CCO", "growth": "79.6%"}, {"molecule": "Nc1cc2nc3ccccc3oc-2cc1=O", "growth": "-47.1% (active)"}, {"molecule": "O=C1C=CC(=O)N1CO", "growth": "116%"}, {"molecule": "COc1ccc(C2C=C(c3ccc(Cl)cc3)N=C3SC=CN32)cc1", "note": "(configuration not stated)", "growth": "90.3%"}, {"molecule": "CCCCCc1c(C)[nH]c(/C=C2\\N=C(c3ccc[nH]3)C=C2CC)c1C", "growth": "-96.6% (active)"}, {"molecule": "CC(=O)OC1Oc2ccccc2-c2oc3nc(=N)n(C)c-3cc21", "note": "(configuration not stated)", "growth": "128%"}, {"molecule": "Cn1c(=O)c2c3c(oc2c2ccccc21)C(=O)c1ccccc1C3=O", "growth": "77.4%"}, {"molecule": "CN(CCO)c1ccc(N2Cc3ccccc3OC3=C2C(=O)c2c(O)ccc(O)c2C3=O)cn1", "growth": "-73.2% (active)"}, {"molecule": "Fc1ccc(-c2nnc(N3CCOCC3)c3ccccc23)cc1", "growth": "81.4%"}, {"molecule": "CCCCCCCCCCCCCCCCCC1=NC(C)(C)CN1C(C)(C)CO", "growth": "64.7%"}, {"molecule": "CC(=O)OC1Oc2cc(C)c(C)cc2-c2oc(=O)c(-c3cc4ccccc4oc3=O)cc21", "note": "(configuration not stated)", "growth": "129%"}, {"molecule": "SCc1ccc(CS)cc1", "growth": "92.3%"}, {"molecule": "CC1=C(C(=O)Nc2ccc(F)cc2)C(c2ccccc2)C2=C(CC(C)(C)CC2=O)N1", "note": "(configuration not stated)", "growth": "91.1%"}, {"molecule": "CSCCC1NC(=O)C(C(C)=Nc2ccccc2)=C1O", "note": "(configuration not stated)", "growth": "105%"}, {"molecule": "CC(OC(=O)Nc1cccc(Cl)c1)C(=O)O", "note": "(configuration not stated)", "growth": "113%"}, {"molecule": "C1=C\\CCCCN2CC[C@H]3[C@H](CCCC/C=C\\CCCN4C[C@@H](CCCCC/1)C[C@@H]3C4)C2", "growth": "89.5%"}, {"molecule": "Cc1ccc(O)c(Cc2ccccc2)c1", "growth": "92.4%"}, {"molecule": "c1ccc2c(c1)cnc1ccccc12", "growth": "106%"}]}, {"system": "MDA-MB-435 melanoma", "assay": "NCI-60 one-dose screen, 48 h (100 = growth as untreated, 0 = no growth, -100 = all killed)", "settings": "10 µM unless noted", "values": [{"molecule": "O=C(O)Cn1ccc2ccccc21", "growth": "108%"}, {"molecule": "Cc1ccc2nc(CN(CCN(Cc3nc4ccc(C)cc4[nH]3)Cc3nc4ccc(C)cc4[nH]3)Cc3nc4ccc(C)cc4[nH]3)[nH]c2c1", "growth": "-92.6% (active)"}, {"molecule": "CO[C@@]12[C@@H]3NC3CN1C1=C(C(=O)C(N)=C(C)C1=O)[C@@H]2COC(N)=O", "note": "(some centres not stated)", "growth": "34.9%"}, {"molecule": "COCCn1c(Nc2ccc(C(=O)NO)cc2)nc2ccccc21", "growth": "46%"}, {"molecule": "N#Cc1c(NN)n(C2OC(CO)C(O)C2O)c2ncnc(N)c12", "note": "(configuration not stated)", "growth": "-15.5% (active)"}, {"molecule": "CCCCCNCCCCCNc1cc(OC)cc2cccnc12", "growth": "103%"}, {"molecule": "Cc1cc(O)ccc1C1=NN(c2ccc(S(N)(=O)=O)cc2)C(=O)CC1", "growth": "-21.1% (active)"}, {"molecule": "CC(=O)OC1Oc2cc(C)c(C)cc2-c2oc(=O)c(-c3ccc(F)cc3)cc21", "note": "(configuration not stated)", "growth": "-7.18% (active)"}, {"molecule": "CCCCCCCCCCCCCCCC1=NCC[N+]1(CCO)CCO", "growth": "30.7%"}, {"molecule": "Nc1cc2nc3ccccc3oc-2cc1=O", "growth": "-88% (active)"}, {"molecule": "CCOC(=O)C(=CNc1ccccc1Cl)C(=O)OCC", "growth": "76.9%"}, {"molecule": "O=[N+]([O-])c1cc(F)c2cccnc2c1O", "growth": "102%"}, {"molecule": "O=C1C=CC(=O)N1CO", "growth": "127%"}, {"molecule": "COc1ccc(C2C=C(c3ccc(Cl)cc3)N=C3SC=CN32)cc1", "note": "(configuration not stated)", "growth": "107%"}, {"molecule": "CCCCCc1c(C)[nH]c(/C=C2\\N=C(c3ccc[nH]3)C=C2CC)c1C", "growth": "-77.9% (active)"}, {"molecule": "COc1ccc(CCN2COc3c([C@@H](C)CCC=C(C)C)ccc(C)c3C2)cc1OC", "growth": "61.4%"}, {"molecule": "Cc1nc([C@H]2CC[C@H]3[C@@H]4CCC5=CC(=O)CC[C@]5(C)[C@H]4CC[C@]23C)cs1", "growth": "66.8%"}, {"molecule": "CC(=O)OC1Oc2ccccc2-c2oc3nc(=N)n(C)c-3cc21", "note": "(configuration not stated)", "growth": "122%"}, {"molecule": "Cn1c(=O)c2c3c(oc2c2ccccc21)C(=O)c1ccccc1C3=O", "growth": "104%"}, {"molecule": "CN(CCO)c1ccc(N2Cc3ccccc3OC3=C2C(=O)c2c(O)ccc(O)c2C3=O)cn1", "growth": "-84% (active)"}, {"molecule": "Fc1ccc(-c2nnc(N3CCOCC3)c3ccccc23)cc1", "growth": "86.6%"}, {"molecule": "CC(=O)[C@@]1(O)[C@H](C)C[C@H]2[C@@H]3C=C(C)C4=Cc5c(cnn5-c5ccccc5)C[C@]4(C)[C@H]3[C@@H](O)C[C@@]21C", "growth": "37.7%"}, {"molecule": "N#Cc1c(N)n(C2OC(CO)C(O)C2O)c2ncnc(N)c12", "note": "(configuration not stated)", "growth": "-58.4% (active)"}, {"molecule": "CCCCCCCCCCCCCCCCCC1=NC(C)(C)CN1C(C)(C)CO", "growth": "-68.7% (active)"}, {"molecule": "CC(=O)OC1Oc2cc(C)c(C)cc2-c2oc(=O)c(-c3cc4ccccc4oc3=O)cc21", "note": "(configuration not stated)", "growth": "112%"}, {"molecule": "SCc1ccc(CS)cc1", "growth": "111%"}, {"molecule": "CC1=C(C(=O)Nc2ccc(F)cc2)C(c2ccccc2)C2=C(CC(C)(C)CC2=O)N1", "note": "(configuration not stated)", "growth": "90.3%"}, {"molecule": "O=C(C(=O)c1cccnc1)c1cccnc1", "growth": "119%"}, {"molecule": "Clc1ccc2c(c1)-n1cccc1C(c1ccc3ccccc3c1)=NC2", "growth": "50.4%"}, {"molecule": "F", "growth": "-26.3% [6.87 mM] (active)"}, {"molecule": "COc1cccc(OCC(O)CN2CCN(c3ccccc3)CC2)c1", "note": "(configuration not stated)", "growth": "121%"}, {"molecule": "CSCCC1NC(=O)C(C(C)=Nc2ccccc2)=C1O", "note": "(configuration not stated)", "growth": "95.4%"}, {"molecule": "CC(OC(=O)Nc1cccc(Cl)c1)C(=O)O", "note": "(configuration not stated)", "growth": "82.8%"}, {"molecule": "C1=C\\CCCCN2CC[C@H]3[C@H](CCCC/C=C\\CCCN4C[C@@H](CCCCC/1)C[C@@H]3C4)C2", "growth": "-70.3% (active)"}, {"molecule": "CCOc1c(C#N)c2c(N)ncnc2n1C1OC(CO)C(O)C1O", "note": "(configuration not stated)", "growth": "18.1%"}, {"molecule": "COc1cc(/C=C/c2ccc3c(Br)cc(Br)c(O)c3n2)ccc1O", "growth": "32%"}, {"molecule": "Cc1ccc(O)c(Cc2ccccc2)c1", "growth": "107%"}, {"molecule": "c1ccc2c(c1)cnc1ccccc12", "growth": "102%"}, {"molecule": "O=C(Nc1ccc(Oc2ccc(NC(=O)Nc3ccccc3Cl)cc2)cc1)Nc1ccccc1Cl", "growth": "48.8%"}]}]}
